This is an account of results in PubChem BioAssay AID1259417 (TB Discovery Research, Infectious Disease Research Institute, 2018).

This test in a line: M. tuberculosis growth inhibition, HTS (AID 1259417).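 Further: bacteria grown with compound for 5 days at 37 °C.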 The note with it: stronger effect = higher value, concentration not given here.
Setting [1] is: M. tuberculosis DsRed fluorescence growth inhibition.
The mark [2] stands for this setting: M. tuberculosis growth inhibition.

About 760 (69%) of roughly 1,100 compounds were called active. How the calls were made is not given here. So high a share suggests a set chosen from earlier hits. The list shows a part of the results.

One may read the inhibition as the relative decrease from the control value, in per cent.

Regarding `CCC(=Cc1sc2ccc(OC)cc2[n+]1CCO)C=C1Sc2ccc(OC)cc2N1CCO`, the inhibition was 9.54% (inactive) under setting [1] and 21% under setting [2].

For `Cn1c(Sc2ccc([N+](=O)[O-])c3cccnc23)nnc1-c1ccccc1`, the inhibition was 12% (inactive) under setting [1] and 20.3% under setting [2].

Regarding `COc1cccc(NC(=O)c2c(NC(=O)c3cccnc3)sc3c2CCC3)c1`, the inhibition was 92.4% (active) under setting [1] and 95.5% under setting [2].

Turning to `COC(=O)C(C)Oc1ccc(-c2nccc(-c3cccs3)n2)cc1` (stereo not given), the inhibition was 43.6% (active) under setting [1] and 69.4% under setting [2].

In the case of `O=C(c1cccc([N+](=O)[O-])c1)N1N=C(c2ccc(Br)cc2)CC1(O)C(F)(F)F` (stereo not given), the inhibition is 5.59% (inactive) under setting [1] and 21% under setting [2].

As to `NC1CCN(c2c(F)cc3c(=O)c(C(=O)O)cn(C4CC4)c3c2Cl)C1` (stereo not given), the inhibition runs as follows: under setting [1], 99.8% (active); under setting [2], 100%.

For the compound `CCn1ccnc1CN(C)Cc1cn(-c2cc(C)ccc2C)nc1-c1ccccc1`, the inhibition is 16.9% (inactive) under setting [1] and 8.97% under setting [2].

Regarding `CCn1cc(C(=O)O)c(=O)c2cc(F)c(N3CCN(C)CC3)cc21`, the inhibition is 94.8% (active) under setting [1] and 94.2% under setting [2].

Consider `O=C(Nc1ncnc2sc3c(c12)CCCC3)c1ccc(F)cc1`, for which the inhibition was 26.6% (active) under setting [1] and 61.8% under setting [2].

In the case of `CCc1ccc(OCC(=O)Nc2ccc(N3CCN(C(=O)c4cccs4)CC3)c(Cl)c2)cc1`, the inhibition runs as follows: under setting [1], 0.597% (inactive); under setting [2], -20.3%.

Consider `O=C(c1ccco1)N(CCCn1ccnc1)c1nc2ccc(Cl)cc2s1`, for which the inhibition reads like this: under setting [1], 97.8% (active); under setting [2], 99.1%.

In the case of `CCC(=O)Nc1nnc(-c2ccc(C)cc2C)o1`, the inhibition is 0.727% (inactive) under setting [1] and 13.4% under setting [2].

Regarding `CC(=O)c1ccc(NC(=O)Nc2cc(OCC(F)(F)F)cc(OCC(F)(F)C(F)F)c2)cc1`, the inhibition runs as follows: under setting [1], 1.19% (inactive); under setting [2], 22.7%.

As for `COc1ccc(C(=O)C(CN2CCCCC2)c2ccccc2)cc1` (stereo not given), the inhibition under setting [1] was 31.4% (active) and the inhibition under setting [2] was 66.8%.

As to `COC(=O)c1c(NC(=O)c2cccc(OC)c2)sc2c1C(C(=O)OC)CC2` (stereo not given), the inhibition is 1.52% (inactive) under setting [1] and -13.4% under setting [2].

For the compound `Cn1nc([N+](=O)[O-])nc1Oc1ccc(C(C)(C)C)cc1`, the inhibition reads like this: under setting [1], 96.8% (active); under setting [2], 94.8%.

For the compound `c1ccc(-c2nc(NCC3CCCO3)c3ccccc3n2)nc1` (stereo not given), the inhibition is 95.4% (active) under setting [1] and 94.9% under setting [2].

For the compound `CCOc1ccc(C(=O)Nc2nnc(-c3ccccn3)o2)cc1`, the inhibition reads like this: under setting [1], 3.93% (inactive); under setting [2], -4.77%.

`Cc1ccc(S/C=C\C(=O)c2ccccc2)cc1`: the inhibition runs as follows: under setting [1], 36.8% (active); under setting [2], 37.6%.

As to `CCOC(=O)c1c(NC(=O)c2cccc([N+](=O)[O-])c2)sc(CC)c1-c1ccccc1`, the inhibition reads like this: under setting [1], 4.19% (inactive); under setting [2], -29.7%.

As for `O=C(Oc1ccccc1Cl)c1ccc(N2CCOCC2)c([N+](=O)[O-])c1`, the inhibition by setting is: under setting [1], 0.0336% (inactive); under setting [2], 13.4%.

For `COc1ccc(OC)c(NC(=O)c2cc3cc(Br)ccc3oc2=O)c1`, the inhibition runs as follows: under setting [1], 9.39% (active); under setting [2], 46.5%.

For the compound `CCOC(=O)C(C)Sc1ncc(-c2ccc(Cl)cc2)cn1` (stereo not given), the inhibition runs as follows: under setting [1], 4.78% (active); under setting [2], 45.6%.

As to `N#Cc1c(SCC(N)=O)nsc1SCc1ccccc1Cl`, the inhibition under setting [1] is 20.8% (active) and the inhibition under setting [2] was determined as 61.7%.

`COc1ccc(-c2csc(-c3ccc(OC)c(OC)c3)n2)cc1C`: the inhibition was 1.2% (inactive) under setting [1] and -8.81% under setting [2].

Consider `CCOC(=O)CSc1nnc2c3sc4nc(N5CCOCC5)c5c(c4c3ncn12)CC(C)(C)OC5`, for which the inhibition was 53.1% (active) under setting [1] and 74.9% under setting [2].

Take `COc1ccccc1C(=O)Nc1sc2c(c1C(=O)NCc1ccco1)CCC2`: the inhibition reads like this: under setting [1], 3.89% (inactive); under setting [2], -6.54%.

Take `O=C(C[n+]1cc(-c2ccc(Cl)cc2)n2c1CCC2)N1c2ccccc2Sc2ccccc21`: the inhibition under setting [1] is 10.7% (inactive) and the inhibition under setting [2] was 3.46%.

Regarding `CCOC(=O)COc1ccc2cc(-c3nc4ccccc4s3)c(=O)oc2c1`, the inhibition by setting is: under setting [1], 88.6% (active); under setting [2], 86.2%.

`CCOc1cc(CNC(C)C23CC4CC(CC(C4)C2)C3)cc(Cl)c1OCC(=O)NC(C)(C)C` (stereo not given): the inhibition is 99.2% (active) under setting [1] and 98.2% under setting [2].

On to `COC(=O)CSc1nnc(NC(=O)c2ccc(Cl)cc2)s1`, for which the inhibition is 88.6% (active) under setting [1] and 86.6% under setting [2].

For `CCOC(=O)c1cccc(NC(=O)C(Cl)Cl)c1`, the inhibition reads like this: under setting [1], 47.5% (active); under setting [2], 52.3%.

On to `CCCCNC(=O)c1cc2n(n1)C(C(F)(F)F)CC(c1ccccc1)N2` (stereo not given), for which the inhibition is 95.4% (active) under setting [1] and 91.8% under setting [2].

`CCCCc1ccc(NC(=O)c2cc3cc(Br)cc(OC)c3oc2=O)cc1`: the inhibition by setting is: under setting [1], 4.42% (active); under setting [2], 82.8%.

As to `CN(c1ccccc1)c1nc(N2CCCC2)nc(-n2ccnc2)n1`, the inhibition is 57.3% (active) under setting [1] and 34.7% under setting [2].

`CC(C)(C)c1cc(Cl)c(O)c(NC(=S)NC(=O)c2cccc3ccccc23)c1`: the inhibition reads like this: under setting [1], 80.4% (active); under setting [2], 78.3%.

`O=C(Nc1cccc(Br)c1)c1ccc(-c2ccc(Cl)cc2)o1`: the inhibition reads like this: under setting [1], 8.23% (inactive); under setting [2], 21%.

With `O=C(COc1ccc(Cl)cc1)Nc1ccc(Cc2ccncc2)cc1`, the inhibition runs as follows: under setting [1], -0.257% (inactive); under setting [2], -2.75%.

`O=C(CSc1ccc(Br)cc1)Nc1ccccc1F`: the inhibition runs as follows: under setting [1], 1.79% (active); under setting [2], 46.4%.

Regarding `O=C1c2cccc3cccc(c23)C(=O)N1CCN1CCN(CC(O)COCc2ccc(Cl)cc2)CC1` (stereo not given), the inhibition is -12% (inactive) under setting [1] and -24.9% under setting [2].

On to `COC(=O)COc1ccc2c(=O)c(-c3ccccc3Cl)c(C)oc2c1`, for which the inhibition reads like this: under setting [1], 74.9% (active); under setting [2], 95.5%.

Consider `CCn1c2ccccc2c2cc(CN3CCC(N4CCN(c5ccccc5)CC4)CC3)ccc21`, for which the inhibition by setting is: under setting [1], -3.76% (inactive); under setting [2], -28%.

Turning to `CCOC(=O)C(Oc1ccc2oc(C)c(C(=O)OC)c2c1)c1ccccc1` (stereo not given), the inhibition is, setting by setting: under setting [1], -0.568% (inactive); under setting [2], -19.6%.

On to `CC12CC3CC(C)(C1)CC(CNCc1ccccc1O)(C3)C2`, for which the inhibition by setting is: under setting [1], 98.9% (active); under setting [2], 99.3%.

Take `CCOC(=O)c1c(-c2ccccc2)csc1NC(=O)c1cc2ccccc2oc1=O`: the inhibition reads like this: under setting [1], 7.43% (active); under setting [2], 32.3%.
